Laboratory results from PubChem BioAssay (NCATS).
Several values for one entry are separate records, joined by “and”; a condition that tells them apart may be missing. Equal entries are not always repeated. Inconclusive results are not listed. Entries that show only a call come without a potency. Activity calls are given as the source filed them. Unless noted, calls come from the whole dose curve; as a rule, active = well fitted curve in the direction sought with a large enough effect; inconclusive = small, poorly fitted or top-dose-only effect, or another doubt; inactive = no such curve, though single readings can be large; an effect the other way counts as inactive or inconclusive.

What was measured:
[1] = P-glycoprotein substrates identified in KB-8-5-11 adenocarcinoma cell line, qHTS therapeutic library screen (AID 1346987); note: nearly all actives have a fitted effect of over 65% in size; note: potency is the fitted concentration of half-maximal effect
Summary of the method: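 Luminescence from CellTiter-Glo, read 5 min after addition, quantified survival of KB-8-5-11 (P-gp-overexpressing) cells exposed to compounds for 72 h. AC50 was derived from concentration-response curves.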

[2] = NS1 protein of Zika virus - qHTS assay to identify small molecule inhibitors in human HEK 293 cells (AID 1347053); note: series mostly up to about 46 µM; nearly all actives have a fitted effect of over 55% in size
Summary of the method: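 Readout was TR-FRET using paired anti-NS1 antibodies after 24 h infection of HEK 293 cells with ZIKV MR766 (MOI = 0.5). Compound preceded virus by 1 h; reduced signal reflects lower NS1 expression.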

[3] = qHTS of pediatric cancer cell lines to identify multiple opportunities for drug repurposing: Primary screen for TC32 cells (AID 1347089); note: nearly all actives have a fitted effect of over 60% in size
Summary of the method: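 Luminescent ATP read-out (CellTiter-Glo) of metabolically active TC32 cells after 48 h exposure. Concentration-response curves came from 11-point (MIPE, 0.78 nM–46 µM) or 8-point (NPC, 0.59 nM–46 µM) primary titrations; follow-up used 11 points.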

[4] = qHTS of pediatric cancer cell lines to identify multiple opportunities for drug repurposing: Primary screen for DAOY cells (AID 1347090); note: nearly all actives have a fitted effect of over 55% in size; note: potency is the fitted concentration of half-maximal effect
Summary of the method: (§1)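 Eight- or eleven-point concentration series, 48 h treatment at 37 degrees C in growth media; readout CellTiter-Glo luminescence. Potency and efficacy were taken from the concentration-response curves.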

[5] = qHTS of pediatric cancer cell lines to identify multiple opportunities for drug repurposing: Primary screen for A673 cells (AID 1347092); note: nearly all actives have a fitted effect of over 45% in size; note: potency is the fitted concentration of half-maximal effect
Summary of the method: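 Cell viability of A673 measured by CellTiter-Glo ATP luminescence after 48 hours compound exposure. Dilution series spanned 0.78 nM to 46 µM (MIPE, 11-point) or 0.59 nM to 46 µM (NPC, 8-point); bortezomib 2.3 uM positive control.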

[6] = qHTS of pediatric cancer cell lines to identify multiple opportunities for drug repurposing: Primary screen for SK-N-MC cells (AID 1347093); note: potency is the fitted concentration of half-maximal effect
Summary of the method: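 Metabolically active cells were quantified by ATP-dependent luminescence (CellTiter-Glo, 15 min at room temperature) following 48 h treatment. Cells had been plated at 500-1,000 per well and settled for 5 h beforehand.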

[7] = qHTS of pediatric cancer cell lines to identify multiple opportunities for drug repurposing: Primary screen for U-2 OS cells (AID 1347096); note: nearly all actives have a fitted effect of over 50% in size; note: potency is the fitted concentration of half-maximal effect
Summary of the method: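 Cells (500-1,000/well) in growth media were settled 5 h at 37 degrees C, then given compounds for 48 h. Viability was read as CellTiter-Glo luminescence. Primary runs used MIPE at 11 points (0.78 nM-46 µM) and NPC at 8 points (0.59 nM-46 µM); follow-ups used 11 points.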

[8] = qHTS of pediatric cancer cell lines to identify multiple opportunities for drug repurposing: Primary screen for SK-N-SH cells (AID 1347098); note: nearly all actives have a fitted effect of over 65% in size; note: potency is the fitted concentration of half-maximal effect
Summary of the method: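 Cells (500-1,000/well) rested 5 h, then received compounds for 48 h; metabolically active cells were measured by CellTiter-Glo luminescence. Final concentrations spanned up to 46 µM (MIPE, 11-point) or 0.59 nM-46 µM (NPC, 8-point) in primary screens, 11-point in follow-ups.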

[9] = qHTS of pediatric cancer cell lines to identify multiple opportunities for drug repurposing: Primary screen for SJ-GBM2 cells (AID 1347091); note: potency is the fitted concentration of half-maximal effect
Summary of the method: as §1

[10] = qHTS of pediatric cancer cell lines to identify multiple opportunities for drug repurposing: Primary screen for BT-37 cells (AID 1347094); note: potency is the fitted concentration of half-maximal effect
Summary of the method: (§2)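 Following a 5-hour attachment period, cells at 500-1,000/well received compounds and were cultured for 48 hours. CellTiter-Glo was added and luminescence read to estimate viable, metabolically active cells.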

[11] = qHTS of pediatric cancer cell lines to identify multiple opportunities for drug repurposing: Primary screen for NB-EBc1 cells (AID 1347095); note: potency is the fitted concentration of half-maximal effect
Summary of the method: as §2

[12] = qHTS of pediatric cancer cell lines to identify multiple opportunities for drug repurposing: Primary screen for NB1643 cells (AID 1347099); note: nearly all actives have a fitted effect of over 50% in size; note: potency is the fitted concentration of half-maximal effect
Summary of the method: as §2

[13] = qHTS of pediatric cancer cell lines to identify multiple opportunities for drug repurposing: Primary screen for Saos-2 cells (AID 1347097); note: nearly all actives have a fitted effect of over 40% in size; note: potency is the fitted concentration of half-maximal effect
Summary of the method: as §2

[14] = Natriuretic polypeptide receptor (hNpr1) antagonism - Pilot counterscreen GloSensor control cell line (AID 1347045; calls by dose curve; note: series mostly up to about 38 µM)
Summary of the method: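 Cells were first seeded and incubated overnight at 37C, then loaded with 2% GloSensor substrate for 2 h. Compounds were added for 30 min at room temperature, followed by a baseline read, 50 uM SNP and a final read after 20 min.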

[15] = molecular target: Atrial natriuretic peptide receptor 1 (Homo sapiens) (UniProt P16066); test: Natriuretic polypeptide receptor (hNpr1) antagonism - Pilot screen (AID 1347049; calls by dose curve;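 note: HEK293 cells with hNpr1 and GloSensor cGMP luciferase stimulated by 0.1 nM hNppA; agonist-evoked cGMP luminescence read 20 min after hNppA addition; series mostly up to about 58 µM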)
Summary of the method: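 Cells expressing receptor plus cGMP biosensor are seeded and incubated overnight at 37C, then loaded with GloSensor reagent (2% final) at room temperature for 2 h. Library compounds go on for 30 min. A pre-read precedes agonist (hNppA, 0.1 nM final) and a 20-min readout.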

[16] = molecular target: Atrial natriuretic peptide receptor 2 (Homo sapiens) (UniProt P20594); test: Natriuretic polypeptide receptor (hNpr2) antagonism - Pilot subtype selectivity assay (AID 1347050; calls by dose curve)
Summary of the method: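 Read-out: GloSensor luminescence (CCD imager), baseline vs post-stimulation. HEK293 cells expressing hNpr2; compounds pre-incubated 30-50 min at ambient temperature; hNppC 1 nM final, 20 min.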

[17] = molecular target: T1, Tyrosine-protein phosphatase non-receptor type substrate 1 (Homo sapiens) + Leukocyte surface antigen CD47 (Homo sapiens) (UniProt P78324+Q08722); test: CD47-SIRPalpha protein protein interaction - LANCE assay qHTS validation (AID 1347057; active = well fitted curve in the direction sought with a large enough effect in the signal ratio, with a control signal flat, not every such curve was filed as active; the % refers to the signal ratio; note: series mostly up to about 38 µM)
Summary of the method: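 Inhibition of soluble CD47/SIRPalpha ectodomain association by titrated compounds, measured as 665/615 nm time-resolved FRET ratio after sequential 30 min room-temperature incubations.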

[18] = molecular target: T1, Tyrosine-protein phosphatase non-receptor type substrate 1 (Homo sapiens) + Leukocyte surface antigen CD47 (Homo sapiens); test: CD47-SIRPalpha protein protein interaction - HTRF assay qHTS validation (AID 1347058; active = well fitted curve in the direction sought with a large enough effect in the signal ratio, not every such curve was filed as active; the % refers to the signal ratio; note: series mostly up to about 38 µM)
Summary of the method: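 Soluble extracellular domains (6His-CD47, Avi-tag-biotinylated SIRPalpha) in PBS pH 7.4 with 0.05% IGEPAL CA-630. Compounds were preincubated 30 min at RT with CD47 and anti-His-Eu, then SIRPalpha and SAV-XL665 were added. TR-FRET 665/615 ratio.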

[19] = molecular target: T1, Tyrosine-protein phosphatase non-receptor type substrate 1 (Homo sapiens) + Leukocyte surface antigen CD47 (Homo sapiens); test: CD47-SIRPalpha protein protein interaction - Alpha assay qHTS validation (AID 1347059);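 note: bead proximity luminescence from CD47 binding SIRPalpha after compound preincubation with SIRPalpha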
Summary of the method: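 In PBS (pH 7.4) with 0.05% IGEPAL CA-630, compound is preincubated with biotin-Avi-SIRPalpha ectodomain before His-CD47 ectodomain and affinity beads are added. Light-protected room-temperature incubations; AlphaScreen readout.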

[20] = molecular target: Parathyroid hormone/parathyroid hormone-related peptide receptor (Homo sapiens) (UniProt Q03431); test: qHTS for PTHR1 Agonists: Optimization Screen against the NCGC LOPAC library (AID 1347079);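 note: GloSensor cAMP luminescence in HEK-293 GP2 cells expressing human PTHR1 with IBMX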
Summary of the method: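 HEK-293 GP2 cells, PTHR1 + GloSensor cAMP; 3000 cells/well, o/n. Luciferin + IBMX 0.5mM each (stock), 1 hr 37C. Cpd titration, 1 hr 37C. Lum after 15 min RT. Ctrl M-PTH(1-15) top 10uM.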

T1 sequence (P78324 whole entry, looked up, the tested form may be a part): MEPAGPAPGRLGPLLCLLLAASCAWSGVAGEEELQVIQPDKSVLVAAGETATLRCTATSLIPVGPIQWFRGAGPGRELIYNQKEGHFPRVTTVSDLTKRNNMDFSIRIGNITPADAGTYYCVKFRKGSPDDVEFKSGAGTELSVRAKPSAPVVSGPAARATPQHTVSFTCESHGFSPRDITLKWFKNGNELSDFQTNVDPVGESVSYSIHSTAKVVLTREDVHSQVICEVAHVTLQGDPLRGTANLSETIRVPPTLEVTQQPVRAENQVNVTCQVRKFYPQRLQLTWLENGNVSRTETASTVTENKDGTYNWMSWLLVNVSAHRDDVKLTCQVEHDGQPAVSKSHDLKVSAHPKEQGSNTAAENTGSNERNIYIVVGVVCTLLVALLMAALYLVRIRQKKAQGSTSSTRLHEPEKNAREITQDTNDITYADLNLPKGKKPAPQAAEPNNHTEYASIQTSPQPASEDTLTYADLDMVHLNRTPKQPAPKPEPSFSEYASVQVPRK
T1 sequence (Q08722 whole entry, looked up, the tested form may be a part): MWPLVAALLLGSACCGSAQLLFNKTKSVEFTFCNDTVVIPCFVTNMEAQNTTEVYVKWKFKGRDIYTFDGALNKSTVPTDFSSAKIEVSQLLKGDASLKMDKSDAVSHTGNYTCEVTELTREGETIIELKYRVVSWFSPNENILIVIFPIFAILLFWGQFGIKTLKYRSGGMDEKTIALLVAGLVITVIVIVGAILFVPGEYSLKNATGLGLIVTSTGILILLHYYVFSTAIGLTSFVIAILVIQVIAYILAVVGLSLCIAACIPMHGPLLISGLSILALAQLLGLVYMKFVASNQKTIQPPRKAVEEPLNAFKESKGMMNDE
Chain of Parathyroid hormone/parathyroid hormone-related peptide receptor (Homo sapiens) (Q03431 whole entry, looked up): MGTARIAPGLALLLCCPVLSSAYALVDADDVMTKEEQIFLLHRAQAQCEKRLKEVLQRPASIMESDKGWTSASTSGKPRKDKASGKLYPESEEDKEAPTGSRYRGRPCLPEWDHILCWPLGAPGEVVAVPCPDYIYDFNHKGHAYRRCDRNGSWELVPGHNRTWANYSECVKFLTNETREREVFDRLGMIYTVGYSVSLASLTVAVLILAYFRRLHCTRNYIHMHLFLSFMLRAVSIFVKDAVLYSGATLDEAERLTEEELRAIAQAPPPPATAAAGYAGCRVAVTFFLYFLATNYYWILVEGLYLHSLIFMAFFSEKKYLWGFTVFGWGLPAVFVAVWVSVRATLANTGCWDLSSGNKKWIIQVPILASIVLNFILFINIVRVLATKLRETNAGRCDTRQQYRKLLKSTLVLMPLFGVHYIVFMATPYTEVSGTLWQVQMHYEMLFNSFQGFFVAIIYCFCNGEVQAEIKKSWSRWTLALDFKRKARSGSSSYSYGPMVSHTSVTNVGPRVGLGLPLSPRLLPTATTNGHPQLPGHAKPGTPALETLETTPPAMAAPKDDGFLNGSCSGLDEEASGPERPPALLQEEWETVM
Chain of Atrial natriuretic peptide receptor 2 (Homo sapiens) (P20594 whole entry, looked up): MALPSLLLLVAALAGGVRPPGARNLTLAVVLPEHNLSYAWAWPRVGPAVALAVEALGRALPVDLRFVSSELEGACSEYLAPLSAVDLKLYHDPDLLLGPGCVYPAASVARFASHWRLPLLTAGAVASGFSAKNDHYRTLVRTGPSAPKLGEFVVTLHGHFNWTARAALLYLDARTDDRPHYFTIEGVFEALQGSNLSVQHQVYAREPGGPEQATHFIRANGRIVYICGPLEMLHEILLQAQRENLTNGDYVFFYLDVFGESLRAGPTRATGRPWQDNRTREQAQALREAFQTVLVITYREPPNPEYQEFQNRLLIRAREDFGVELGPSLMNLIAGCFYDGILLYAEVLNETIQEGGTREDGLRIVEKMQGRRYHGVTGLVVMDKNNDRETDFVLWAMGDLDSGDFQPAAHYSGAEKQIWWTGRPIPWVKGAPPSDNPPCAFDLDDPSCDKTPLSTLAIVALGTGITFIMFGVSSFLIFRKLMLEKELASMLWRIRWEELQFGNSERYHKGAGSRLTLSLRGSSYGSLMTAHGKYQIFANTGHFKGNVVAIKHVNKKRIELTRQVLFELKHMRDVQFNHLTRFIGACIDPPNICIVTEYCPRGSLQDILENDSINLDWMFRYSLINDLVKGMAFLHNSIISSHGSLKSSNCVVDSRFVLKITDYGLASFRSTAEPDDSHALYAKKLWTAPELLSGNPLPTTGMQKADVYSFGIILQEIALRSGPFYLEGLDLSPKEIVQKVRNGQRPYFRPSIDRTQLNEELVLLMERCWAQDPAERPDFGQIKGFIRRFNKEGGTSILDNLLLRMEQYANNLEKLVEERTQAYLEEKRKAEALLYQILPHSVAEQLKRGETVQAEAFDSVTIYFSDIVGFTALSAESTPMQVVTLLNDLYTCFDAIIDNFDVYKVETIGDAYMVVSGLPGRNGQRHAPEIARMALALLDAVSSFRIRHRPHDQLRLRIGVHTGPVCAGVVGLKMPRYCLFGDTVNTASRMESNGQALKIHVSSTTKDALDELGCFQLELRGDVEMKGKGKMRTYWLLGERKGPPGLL
Chain of Atrial natriuretic peptide receptor 1 (Homo sapiens) (P16066 whole entry, looked up): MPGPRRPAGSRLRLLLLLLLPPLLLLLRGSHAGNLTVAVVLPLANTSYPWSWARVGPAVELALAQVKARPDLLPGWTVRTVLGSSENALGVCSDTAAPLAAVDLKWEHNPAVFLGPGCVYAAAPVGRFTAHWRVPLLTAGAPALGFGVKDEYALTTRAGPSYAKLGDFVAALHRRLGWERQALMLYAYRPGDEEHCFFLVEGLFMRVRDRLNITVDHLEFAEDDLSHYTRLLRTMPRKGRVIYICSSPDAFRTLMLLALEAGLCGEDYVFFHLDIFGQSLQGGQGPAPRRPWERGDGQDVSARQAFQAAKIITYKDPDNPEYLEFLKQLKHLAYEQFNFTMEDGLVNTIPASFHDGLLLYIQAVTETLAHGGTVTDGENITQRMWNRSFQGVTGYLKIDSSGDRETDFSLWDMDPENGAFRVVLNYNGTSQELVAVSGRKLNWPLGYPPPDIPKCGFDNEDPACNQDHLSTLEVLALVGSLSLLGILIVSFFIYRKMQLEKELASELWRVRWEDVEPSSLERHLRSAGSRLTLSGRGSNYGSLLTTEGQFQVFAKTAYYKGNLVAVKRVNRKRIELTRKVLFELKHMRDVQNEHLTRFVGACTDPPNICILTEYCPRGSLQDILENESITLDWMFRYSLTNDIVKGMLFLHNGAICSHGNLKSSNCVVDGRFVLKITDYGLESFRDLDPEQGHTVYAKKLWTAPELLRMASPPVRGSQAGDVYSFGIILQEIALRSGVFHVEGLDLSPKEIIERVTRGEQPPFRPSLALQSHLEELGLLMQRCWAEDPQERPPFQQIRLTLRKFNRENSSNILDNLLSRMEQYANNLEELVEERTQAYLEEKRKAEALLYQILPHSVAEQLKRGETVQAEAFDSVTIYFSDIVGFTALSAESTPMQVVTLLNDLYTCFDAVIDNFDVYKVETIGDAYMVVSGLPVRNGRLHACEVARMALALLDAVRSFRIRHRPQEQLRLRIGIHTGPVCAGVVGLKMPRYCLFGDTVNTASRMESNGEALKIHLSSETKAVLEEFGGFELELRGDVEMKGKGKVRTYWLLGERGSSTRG

CC[C@@H](C)[C@H](NC(=O)[C@H](CC1CCCCC1)NC(=O)c1ccno1)C(=O)N1CCC2(CCc3ccccc32)CC1
Potency [1]: inactive | Potency [2]: inactive | Potency [3]: inactive | Potency [4]: inactive | Potency [5]: inactive | Potency [6]: 8.33 µM (active) | Potency [7]: inactive | Potency [8]: inactive

COc1nc(-c2ccc3c(c2)OCO3)n(-c2ccc(NC(=O)CSc3ccccc3)cc2)n1
Potency [1]: inactive | Potency [2]: inactive | Potency [3]: inactive | Potency [4]: inactive | Potency [9]: inactive | Potency [5]: inactive | Potency [6]: inactive | Potency [10]: inactive | Potency [11]: inactive | Potency [7]: inactive | Potency [12]: inactive

Cc1csc(NC(=O)c2sc3nc4c(c(C(F)(F)F)c3c2N)CCC4)n1
Potency [1]: inactive | Potency [2]: inactive | Potency [3]: inactive | Potency [4]: 23.5 µM (active) | Potency [5]: 1.18 µM (active) | Potency [6]: inactive | Potency [10]: 8.63 µM (active) | Potency [11]: inactive | Potency [7]: inactive | Potency [13]: inactive

NC(=O)c1ccc(-c2nc(-c3ccc4c(c3)OCO4)c(-c3ccccn3)[nH]2)cc1
Potency [1]: inactive | Potency [2]: inactive | Potency [3]: inactive | Potency [4]: inactive | Potency [9]: inactive | Potency [5]: inactive | Potency [6]: inactive | Potency [11]: inactive | Potency [7]: inactive | Potency [13]: inactive | Potency [8]: inactive | Potency [12]: inactive

COc1cc(Oc2ccnc3cc(OC)c(OC)cc23)ccc1NC(=O)NC(C)c1nccs1 (configuration not stated)
Potency [1]: inactive | Potency [2]: inactive | Potency [3]: inactive | Potency [4]: inactive | Potency [10]: inactive | Potency [7]: inactive | Potency [12]: inactive

COCCNCCCn1c(C(=O)CF)c(-c2ccc(C)cc2)c2c(N)ncnc21
Potency [1]: inactive | Potency [3]: inactive | Potency [5]: 23.5 µM (active) | Potency [10]: inactive | Potency [11]: inactive | Potency [7]: inactive

CCCn1c(=O)c2[nH]c(C34CC5CC3C[C@@H](C5)C4)nc2n(CCC)c1=O
Potency [1]: inactive | Potency [3]: inactive | Potency [4]: inactive | Potency [5]: 18.7 µM (active) | Potency [6]: 10.5 µM (active) | Potency [10]: inactive | Potency [7]: inactive | Potency [8]: inactive

Cc1ccc(NC(=O)c2cccc(C(C)(C)C#N)c2)cc1Nc1ccc2ncn(C)c(=O)c2c1
Potency [1]: 16.6 µM (active) | Potency [3]: inactive | Potency [5]: 14.8 µM (active) | Potency [6]: 18.7 µM (active) | Potency [11]: 5.26 µM (active) | Potency [8]: 24.1 µM (active) | Potency [12]: 18.7 µM (active)

CN(C(=O)c1ccc(F)cc1C(F)(F)F)C1CCN(c2nnc(-c3ccnn3C)c3ccccc23)CC1
Potency [1]: inactive | Potency [3]: inactive | Potency [5]: 11.8 µM (active) | Potency [6]: 0.332 µM (active) | Potency [10]: inactive | Potency [11]: inactive | Potency [7]: inactive | Potency [12]: 4.18 µM (active)

Cc1n[nH]c(C)c1Cc1sc2c(c1C(=O)N1C[C@H](O)CO1)c(=O)n(C)c(=O)n2CC(C)C
Potency [1]: inactive | Potency [4]: inactive | Potency [9]: inactive | Potency [10]: inactive | Potency [11]: inactive | Potency [7]: inactive | Potency [8]: inactive

CNC(=O)c1ccccc1Sc1ccc2c(/C=C/c3ccccn3)n[nH]c2c1
Potency [1]: 18.4 µM (active) and 7.31 µM (active) | Potency [9]: 5.31 µM (active) | Potency [6]: 2.99 µM (active) | Potency [11]: 1.5 µM (active) | Potency [13]: 13.3 µM (active)

CCC(C)(C)C(=O)O[C@H]1C[C@@H](C)C=C2C=C[C@H](C)[C@H](CC[C@@H]3C[C@@H](O)CC(=O)O3)[C@H]21
Potency [1]: 16.6 µM (active) | Potency [2]: inactive | Potency [4]: 6.68 µM (active) and 5.9 µM (active) | Potency [9]: 3.35 µM (active) and 14.8 µM (active) | Potency [5]: 10.6 µM (active) | Potency [6]: 33.2 µM (active) | Potency [7]: 18.7 µM (active) | Potency [13]: 2.37 µM (active) and 2.96 µM (active) | Potency [8]: 7.7 µM (active) and 21.5 µM (active)

OCCn1cc(-c2cnc3nnn(Cc4ccc5ncccc5c4)c3n2)cn1
Potency [1]: inactive | Potency [3]: inactive | Potency [4]: inactive | Potency [9]: 0.0059 µM (active) | Potency [5]: inactive | Potency [6]: inactive | Potency [11]: inactive | Potency [7]: inactive | Potency [13]: inactive | Potency [8]: inactive

CCC(C)N(C)C(=O)c1cc2ccccc2c(-c2ccccc2Cl)n1 (configuration not stated)
outcome [14]: inactive | outcome [15]: inactive | Potency [16]: inactive | Potency [2]: inactive | outcome [17]: inactive | outcome [18]: inactive | outcome [19]: inactive | outcome [20]: inactive | Potency [3]: inactive | Potency [4]: inactive | Potency [5]: inactive | Potency [6]: inactive | Potency [10]: inactive | Potency [11]: inactive | Potency [7]: inactive

CCn1c(-c2nonc2N)nc2c(C#CC(C)(C)O)ncc(OC[C@H]3CCCNC3)c21
Potency [1]: inactive | Potency [9]: 23.5 µM (active) | Potency [5]: 11.8 µM (active) | Potency [6]: 0.469 µM (active) | Potency [11]: 18.7 µM (active) | Potency [7]: inactive | Potency [12]: 18.7 µM (active)

O=C(Nc1ccc(F)c(C(F)(F)F)c1)Nc1nnc(-c2ccncc2)s1
Potency [1]: inactive | Potency [3]: inactive | Potency [9]: inactive | Potency [6]: 20.9 µM (active) | Potency [10]: inactive | Potency [7]: inactive | Potency [13]: inactive
